The campaign covered roughly 69,000 compounds. About 8,600 (12%) showed an effect of 50% or more. Many of the other results were omitted from the sample, so strong results are more common in it than they were.
System: Plasmodium berghei
Assay: Screen against P. berghei liver stage (PbLuc), transformed with Luciferase, at 10uM
Assay type: functional, HepG2
Conditions: tested at 10 uM

Compound	INHIBITION [%]
COc1c(CNC2CCc3cc(F)ccc32)c(C)nn1C (stereo unspecified)	35.8
O=C(O)c1ccc(CC2CCN(Cc3ccc(-c4cc[nH]n4)o3)C2)cc1 (stereo unspecified)	67.8
CC1c2ncc(CNC(=O)C3CC3)n2CCN1Cc1cnn(C)c1 (stereo unspecified)	-8.94
Cc1ccc(C(C(=O)NC(C)(C)CN2CCCC2)N(C)C)cc1 (stereo unspecified)	35.7
CSc1[nH]nc(NC(=O)c2cccnc2)c1C#N	-35.5
Cc1cc(NCc2ccc(CS(N)(=O)=O)cc2)nc(C)n1	11.8
c1ccc(-n2ccc(CN3CCCC(Cn4cncn4)C3)n2)cc1 (stereo unspecified)	15.3
COc1ccc2cc(NC(=O)CCNc3ncccn3)cnc2c1	41.5
Cc1c(S(=O)(=O)N2CCCC2c2nnc(-c3ccsc3)o2)cnn1C (stereo unspecified)	0.4
O=C(c1nnn(-c2ccc(Cl)cc2)n1)N(CCO)Cc1ccccc1	-23.5
CC(C)CC(C)N(C)C(=O)CCn1cccn1 (stereo unspecified)	64
COc1c(CNCc2cccc(CN(C)C)c2)c(C)nn1C	35.3
CC1=C(C(=O)N2CCCC(Cn3cc(CO)nn3)C2)OCCO1 (stereo unspecified)	13
COc1ccc(-c2noc(-c3ccc(N4CCC[C@H]4CO)nc3)n2)cc1	84.8
CCS(=O)(=O)N1C[C@@H](O)[C@H](N2CCc3ccccc3C2)C1	9.98
COc1cc(N2CCc3ncnc(-c4ccncc4)c3CC2)ncn1	33
O=C(CCC1CCN(C2CCSCC2)CC1)NCC1CCCO1 (stereo unspecified)	42.1
CC(C)c1n[nH]c(C2CN(C(=O)c3cc(C4CC4)[nH]n3)CCO2)n1 (stereo unspecified)	-20.2
Nc1nccnc1CC1CCCN(Cc2cccc3[nH]ccc23)C1 (stereo unspecified)	-1.16
O=C(CCCNC(=O)c1cnccn1)Nc1ncc[nH]1	56.3
CN(C)S(=O)(=O)N1CC[C@]2(C[C@@H](Oc3ncccc3F)CO2)C1	10.1
CCC(C)N(Cc1cccnc1)Cc1ccccc1Cn1cccn1 (stereo unspecified)	31.3
NS(=O)(=O)CCN1CCOC(c2ccc(Cl)cc2)C1 (stereo unspecified)	-51.9
Cc1cc(NC(=O)C2CCN(c3nnc(C)c(C)c3C#N)CC2)no1	19.4
Cc1c(C(=O)O)cnn1-c1ccc(-c2nc(C(C)C)no2)cn1	-44.7
COc1ccc2cnn(CC(=O)NCC3CCCO3)c(=O)c2c1OC (stereo unspecified)	34.5

Compound	INHIBITION [%]
CCC(=O)N1CCC2(COCc3cnc(NCc4ccco4)nc32)C1 (stereo unspecified)	6.55
C=C(C)COc1ccccc1CN1CCC(NC(C)=O)CC1	19.4
COc1ccc(N2CCC(NC(=O)c3ccc(C#N)cc3)CC2)cc1	41.8
Cc1nc(N(C)C)nc(C)c1NC(=O)c1ccco1	-2.74
Cn1cccc(NC(=O)NCCc2cccc(O)c2)c1=O	57.3
CCNC(=O)C1(Cc2cc(-c3ccccc3)no2)CCCN(C(C)C)C1 (stereo unspecified)	4.41
NC(=O)NCCC(=O)N1CCC(c2cc(Cc3ccccc3)n[nH]2)CC1	-5.22
Cn1nnc(NCc2ccc(OCc3ccc(Cl)cc3)cc2)n1	-47.4
Cn1c2c(c(=O)c3ccccc31)CCC(C)(C)O2	-27.3
COC1CCN(C(=O)c2cc(-c3ccc(Cl)cc3)on2)CC1	-55.6
CNc1cc(C2CCCN2S(=O)(=O)c2cccc(F)c2)ccn1 (stereo unspecified)	2.71
Cn1ccc2c(C(=O)NCCCN3CCOCC3)cccc21	22.2
O=C1NCCCCC1NC(=O)N1CCCc2cc(F)ccc21 (stereo unspecified)	58.9
Cc1sc(N)nc1-c1ccc(Cl)cc1	-7.77
O=C(c1cscn1)N1CCC2(COc3ncccc3S(=O)(=O)N2)C1 (stereo unspecified)	48.2
c1cnc(N2C[C@H]3CCN(Cc4ccncc4)C[C@H]3C2)nc1	58.4
Cc1cc(-c2ccc(=O)n(C3CCN(S(=O)(=O)N(C)C)CC3)n2)c(C)o1	-25.3
C[C@H]1C[C@H]2CN(C(=O)CCOc3ccccc3)CC[C@H]2O1	27.6
c1ccc(C[C@H]2CN(Cc3nccs3)CC[C@@H]2OCC2CC2)cc1	62.5
CCOCC1CN(C(=O)c2ccnnc2)Cc2cnn(C)c21 (stereo unspecified)	-2.35
COc1cccc(C(C(=O)O)N(C)Cc2ccc(C)o2)c1 (stereo unspecified)	46.7
Clc1ccc(-c2cnc(CNC3CCc4ncnn4C3)o2)cc1 (stereo unspecified)	39.6
CC(C)c1ncc2c(n1)CN(Cc1cccc(C(N)=O)c1)CC2	-34
CCOc1cccc(CNC(=O)CN2CCC3(CCOC3)C2)c1 (stereo unspecified)	61.9
CCNc1nc(C(=O)N(C)Cc2nc(CC)no2)cs1	53.4
Cc1ccc(NC(C)(C)c2nnnn2-c2ccc(Cl)cc2)c(C)c1	81.1

Compound	INHIBITION [%]
CN1CCCC(c2cncc(C(=O)NCc3ccccc3Cl)n2)C1 (stereo unspecified)	-54.1
Cc1cc(C)nc(N2CCCC(C)(c3[nH]ncc3C(=O)N(C)C)C2)n1 (stereo unspecified)	53.1
O=C(CN1CCOCC1)N1CCC2(CCCN(C3CCOCC3)C2=O)C1 (stereo unspecified)	-9.02
Cc1nnc(NC(=O)NCc2ccnc(N(C)C)c2)s1	-39.7
CCCc1nnc(NC(=O)NC(CCO)c2cccs2)s1 (stereo unspecified)	-26.8
c1ccc(-c2nc(CNCC3CCCN3c3cccnn3)co2)cc1 (stereo unspecified)	-17.7
Clc1cc(NCc2ncc[nH]2)nc2[nH]ccc12	-19.8
COc1ccc(OCCN(C)CCCn2cnc3c(N)ncnc32)cc1	10.6
Cc1nn(C)c(C)c1CN(Cc1cccn1-c1ncccn1)C(C)C	-30.5
CC(=O)NCC1CCN(C(=O)NCCOc2ccc3c(c2)CCC3)CC1	25.1
CC(C)NC(=O)c1nnn(-c2ccccc2)c1C1CC1	-65.5
COc1ccccc1OCc1cc(C(=O)N2CC(O)C2)n[nH]1	-34.5
Cc1noc(Cl)c1CC(=O)N1CCC(Nc2cccnn2)CC1	18.04
CNCC(=O)N1CC(c2cc(Nc3ncccn3)nc(C)n2)C1	29.6
O=C(c1cscn1)N1CC[C@@H]2[C@@H]1CCN2C1CCOCC1	-23.1
N#Cc1ccc(CNC(=O)NCCNC(=O)C2CCCC2)c(F)c1	52.8
Cc1c(NCC(C)(C)C)cccc1C(=O)NCc1ncnn1C	-30.1
CCNc1cc2c(nn1)CCN(C(=O)CCc1c(C)noc1Cl)C2	0.411
O=C(NC1CC1)N1CCN(c2cnccn2)CC1	-11.4
CCC(C)N(Cc1cccnc1)Cc1cc2c(cc1Cl)OCO2 (stereo unspecified)	58.5
O=C1CC(C(=O)NCc2ccccc2Oc2ccccc2F)CCN1 (stereo unspecified)	8.38
Cc1nc(CN2C[C@@H]3CN(C(=O)c4cccn4C)C[C@@H]3C2=O)cs1	39.8
Cc1nc(C)c(C(=O)N2CCc3nc4sc(C)cc4c(=O)n3CC2)o1	-12.9
COc1cccc(-c2nccc(C3CCCN3C)n2)c1 (stereo unspecified)	21.1

— ChEMBL document CHEMBL4513216, “Probing the Open Global Health Chemical Diversity Library for Multistage-Active Starting Points for Next-Generation Antimalarials” (ACS Infect Dis, 2020)
